Results reported in PubChem BioAssay.
Inconclusive results are not listed. Activity calls are given as the source filed them. Cut-off read from the data, not from the text of the source, unless noted: active = percent of DMSO control GFP below about 86%; inactive = the rest, inconclusive results apart. Square brackets hold non-standard residues; d marks the D form. Peptide text beside a SMILES is read from it. ξ: configuration not given here. ξV = CC(C)C(N)C(=O)O

Experiments:
[1] = yeast TOR pathway RPL19A-GFP modulators, primary screen, cell-based, S. cerevisiae, multiplex flow cytometry (AID 1862);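 note: lower values mimic rapamycin by blocking the RPL19A rise seen in DMSO cells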; details: S. cerevisiae RPL19A-GFP strain, flow cytometry fluorescence, 3 h; at 10 µM; stronger effect = lower value
[2] = modulators of MEP2-GFP levels in yeast, primary screen, S. cerevisiae, multiplex flow cytometry (AID 1867;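 active = GFP response, as percent of the DMSO control, above the screen-wide mean plus 3 SD, about 139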;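 note: median GFP channel fluorescence of barcode-gated MEP2-GFP cells measured by flow cytometry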); details: S. cerevisiae MEP2-GFP strain, 3 h, at 10 µM, stronger effect = higher value, 100% means same as DMSO wells
[3] = modulators of CIT2-GFP expression in yeast, primary screen, S. cerevisiae, GFP fusion, multiplex flow cytometry (AID 1870;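 active = percent response above a set limit, the screen-wide mean plus 3 SD, cut at about 130% in these data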;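 note: barcoded CIT2-GFP strain pooled with four other GFP strains with rapamycin as positive control; median GFP fluorescence per well over plate mean of DMSO wells so 100% = DMSO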); details: 3 h, at 10 µM, stronger effect = higher value
[4] = modulators of LAP4-GFP expression in yeast, primary screen, S. cerevisiae, multiplex flow cytometry (AID 1873;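 active = GFP signal, as percent of the solvent control, above the screen mean plus 3 SD, about 149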); details: 3 h, at 10 µM, stronger effect = higher value
[5] = modulators of AGP1-GFP expression in yeast TOR pathway, primary screen, cell-based, multiplex flow cytometry, S. cerevisiae (AID 1887;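 active = GFP signal above the screen-wide mean plus 3 SD, that is over about 124.5% of the solvent control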;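 note: AGP1-GFP fusion strain of S. cerevisiae within a five-strain barcoded multiplex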); details: 3 h, at 10 µM, stronger effect = higher value
[6] = inhibitors of CD8+ T cell-vesicle binding, pilot screen, LFA-1/ICAM-1 modulator project, MLPCN validation set, flow cytometry (AID 2523;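 active = response below a set limit, under 55% cells CD8-positive and vesicle-bound, and CD8 cells' 90th-percentile brightness under 279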;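 for vesicle binding response: mean PE anti-B7-1 fluorescence of CD8+ cells relative to row control; 100% = QL9-loaded vesicles with DMSO vehicle in the same plate row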); details: 2C mouse CD8+ T cells, at 7 µM, stronger effect = lower value; double positive events: measured here: CD8+/vesicle+ event percentage
[7] = target: Integrin beta-1 (Homo sapiens) + Integrin alpha-4 (Homo sapiens) (UniProt P13612+P05556); assay: inhibition of HUTS-21 binding to VLA-4, pilot screen, VLA-4 allosteric modulator project, U937 cells, HUTS-21 mAb, flow cytometry, validation set (AID 2674;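 active = inhibition above 50%, about 3 SD of the validation set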;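 note: antibody binding induced by the VLA-4 ligand LDV present at three times its Kd; 0% = LDV ligand with antibody and no compound and 100% = antibody without LDV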); details: HUTS-21 LIBS mAb binding, at 6.7 µM, stronger effect = higher value, binding induced by LDV ligand
[8] = superoxide lowering in aged yeast cells, pilot screen, validation compound set (AID 2706;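 active = superoxide response below 65% of plate, a cut near 3 SD across the whole screen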;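 note: yeast exposed to compound for one week at 30 degrees C before staining; 100% = mean of all compound wells on the same plate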); details: S. cerevisiae aging, superoxide DHE fluorescence; at 10 µM; stronger effect = lower value
[9] = target: Beta-adrenergic receptor kinase 1 (Homo sapiens) (UniProt P25098); assay: GRK2 binders displacing RNA aptamer, biochemical, validation, human GRK2, bead flow cytometry (AID 488806;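 active = aptamer binding inhibition above 30%, about 3 SD of noise from non-fluorescent compounds; inactive = inhibition at or below 30%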); details: bead-bound GRK2, FAM-aptamer displacement, at 10 µM, stronger effect = higher value
[10] = target: Beta-2 adrenergic receptor (Homo sapiens) (UniProt P07550); assay: beta2AR agonists driving receptor internalization, pilot screen, cell-based, FAP fluorogen, flow cytometry, validation set (AID 504459;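 active = percent response above 42, roughly 3 SD of non-fluorescent test compounds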;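 note: agonist-driven loss of surface beta2AR via internalization measured by FAP dye flow cytometry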); details: Am2.2-beta2AR cells, FAP surface receptor flow cytometry; at 10 µM; stronger effect = higher value
[11] = target: AP-2 complex subunit beta (Homo sapiens) (UniProt P63010); assay: inhibitors of arrestin peptide binding to AP2, pilot screen, biochemical, validation set, GST-AP2 beads, flow cytometry (AID 504541;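 active = inhibition above 54%, about 3 SD of non-fluorescent compounds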;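 note: AP2 carries R879A mutation and is captured from E. coli lysate; bead-bound FITC arrestin peptide fluorescence measuring arrestin peptide binding to AP2; 0% = DMSO wells and 100% = excess unlabeled arrestin peptide control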); details: FITC arrestin peptide, at 10 µM, stronger effect = higher value, AP2 beta2 appendage fragment, R879A mutant
[12] = yeast V-ATPase proton transport modulators, S. cerevisiae, pHLuorin, HTS validation (AID 504600; in the data active = response above about 15%;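 note: plate controls were DMSO for no effect and reference compound for full effect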); details: S. cerevisiae pHLuorin cytosolic pH, at 10 µM, stronger effect = higher value
[13] = system: anti-desmoglein-3 scFv antibody binding to human DSG3; assay: inhibitors of anti-DSG3 scFv binding to DSG3, pilot screen, biochemical, validation compound set, bead-based, flow cytometry (AID 588368;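 active = binding below the plate cutoff, the plate median minus 3 SD, with a reading above zero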;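 note: signal is the median channel fluorescence of bead-bound GFP antibody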); details: Protein G beads, DSG3-Fc, scFv-GFP binding, at 10 µM, stronger effect = lower value
[14] = inhibitors of fungal efflux pumps CDR1, CDR2, MDR1, pilot screen, validation compound set, multiplex, phenotypic (AID 588506;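 active = efflux inhibition above 0.42, the validation set average plus 4 SD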;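 note: Nile Red retained in cells so higher fluorescence means more efflux inhibition; 0 = negative control wells and 1 = enniatin B 25 µM full block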); details: S. cerevisiae pump-expressing triplex, Nile Red efflux flow cytometry; at 10 µM; stronger effect = higher value; the pumps come from Candida albicans
[15] = target: ATP-binding cassette sub-family B member 6 (Homo sapiens) (UniProt Q9NP58); assay: ABCB6 transporter inhibitors, pilot screen, K562-ABCB6 cells, flow cytometry, validation set (AID 588550;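 active = inhibition above the screen-wide mean plus 3 SD, about 51%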;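 note: 0% = DMSO wells and 100% = benzethonium chloride 70 µM positive control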); details: K562-ABCB6 porphyrin accumulation, 1 h, at 10 µM, stronger effect = higher value
[16] = promoters of myeloid differentiation in arrested cells, primary screen, cell-based, GFP/MAC1 double positive, flow cytometry, validation set (AID 588685;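 active = differentiation response of at least 50%, scaled between solvent and reference control, from cells with both markers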;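 note: compound exposure lasts four days before antibody staining and flow analysis; 0% = DMSO wells and 100% = 5 µM fulvestrant positive control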); details: ER-HoxA9 marrow cells, stronger effect = higher value, normalized: vehicle 0, fulvestrant 100

AP-2 complex subunit beta (Homo sapiens), sequence (P63010 whole entry, looked up, the tested form may be a part, one chain of several): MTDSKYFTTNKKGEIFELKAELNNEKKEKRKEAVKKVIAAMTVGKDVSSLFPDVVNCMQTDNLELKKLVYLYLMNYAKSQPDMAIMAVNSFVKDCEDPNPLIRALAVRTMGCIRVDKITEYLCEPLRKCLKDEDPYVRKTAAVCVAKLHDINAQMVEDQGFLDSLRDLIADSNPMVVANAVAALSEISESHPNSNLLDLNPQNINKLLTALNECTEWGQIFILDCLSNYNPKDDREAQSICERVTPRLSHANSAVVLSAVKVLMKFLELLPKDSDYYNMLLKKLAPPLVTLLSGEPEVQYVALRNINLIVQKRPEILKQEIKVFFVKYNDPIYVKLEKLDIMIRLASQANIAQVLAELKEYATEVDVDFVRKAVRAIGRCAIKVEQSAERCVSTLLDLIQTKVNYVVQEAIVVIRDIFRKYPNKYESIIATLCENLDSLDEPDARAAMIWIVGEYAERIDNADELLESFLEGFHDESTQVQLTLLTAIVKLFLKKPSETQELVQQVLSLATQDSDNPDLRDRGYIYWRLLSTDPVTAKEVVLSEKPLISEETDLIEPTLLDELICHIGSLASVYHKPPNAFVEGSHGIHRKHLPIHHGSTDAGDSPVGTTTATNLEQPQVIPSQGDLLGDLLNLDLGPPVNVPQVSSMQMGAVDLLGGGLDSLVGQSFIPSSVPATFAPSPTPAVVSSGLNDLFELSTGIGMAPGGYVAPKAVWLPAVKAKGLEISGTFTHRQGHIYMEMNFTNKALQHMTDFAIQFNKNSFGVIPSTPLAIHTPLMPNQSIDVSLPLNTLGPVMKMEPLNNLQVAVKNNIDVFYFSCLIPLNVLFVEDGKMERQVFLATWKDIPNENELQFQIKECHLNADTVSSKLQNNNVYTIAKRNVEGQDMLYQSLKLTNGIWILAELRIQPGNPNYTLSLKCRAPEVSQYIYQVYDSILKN
Beta-adrenergic receptor kinase 1 (Homo sapiens), sequence (P25098 whole entry, looked up): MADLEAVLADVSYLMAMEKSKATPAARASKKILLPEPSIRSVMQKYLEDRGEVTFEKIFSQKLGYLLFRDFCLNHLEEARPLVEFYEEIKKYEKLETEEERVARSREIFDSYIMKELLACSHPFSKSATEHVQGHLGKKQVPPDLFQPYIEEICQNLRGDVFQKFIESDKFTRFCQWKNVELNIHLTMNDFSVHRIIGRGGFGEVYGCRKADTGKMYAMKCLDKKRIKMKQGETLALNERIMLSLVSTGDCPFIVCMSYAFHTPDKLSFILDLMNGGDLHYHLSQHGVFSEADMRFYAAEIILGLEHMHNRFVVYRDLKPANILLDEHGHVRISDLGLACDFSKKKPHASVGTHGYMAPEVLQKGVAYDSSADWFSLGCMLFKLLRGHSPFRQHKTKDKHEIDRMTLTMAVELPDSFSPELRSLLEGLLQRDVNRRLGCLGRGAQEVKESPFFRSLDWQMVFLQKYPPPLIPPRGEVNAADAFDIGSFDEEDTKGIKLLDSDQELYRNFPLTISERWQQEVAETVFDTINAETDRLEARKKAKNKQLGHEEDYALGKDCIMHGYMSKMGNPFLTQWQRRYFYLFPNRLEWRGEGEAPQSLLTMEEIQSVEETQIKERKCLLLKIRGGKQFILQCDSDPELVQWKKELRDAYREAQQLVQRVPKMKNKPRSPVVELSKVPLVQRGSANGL
Integrin beta-1 (Homo sapiens) + Integrin alpha-4 (Homo sapiens), sequence (P05556 whole entry, looked up): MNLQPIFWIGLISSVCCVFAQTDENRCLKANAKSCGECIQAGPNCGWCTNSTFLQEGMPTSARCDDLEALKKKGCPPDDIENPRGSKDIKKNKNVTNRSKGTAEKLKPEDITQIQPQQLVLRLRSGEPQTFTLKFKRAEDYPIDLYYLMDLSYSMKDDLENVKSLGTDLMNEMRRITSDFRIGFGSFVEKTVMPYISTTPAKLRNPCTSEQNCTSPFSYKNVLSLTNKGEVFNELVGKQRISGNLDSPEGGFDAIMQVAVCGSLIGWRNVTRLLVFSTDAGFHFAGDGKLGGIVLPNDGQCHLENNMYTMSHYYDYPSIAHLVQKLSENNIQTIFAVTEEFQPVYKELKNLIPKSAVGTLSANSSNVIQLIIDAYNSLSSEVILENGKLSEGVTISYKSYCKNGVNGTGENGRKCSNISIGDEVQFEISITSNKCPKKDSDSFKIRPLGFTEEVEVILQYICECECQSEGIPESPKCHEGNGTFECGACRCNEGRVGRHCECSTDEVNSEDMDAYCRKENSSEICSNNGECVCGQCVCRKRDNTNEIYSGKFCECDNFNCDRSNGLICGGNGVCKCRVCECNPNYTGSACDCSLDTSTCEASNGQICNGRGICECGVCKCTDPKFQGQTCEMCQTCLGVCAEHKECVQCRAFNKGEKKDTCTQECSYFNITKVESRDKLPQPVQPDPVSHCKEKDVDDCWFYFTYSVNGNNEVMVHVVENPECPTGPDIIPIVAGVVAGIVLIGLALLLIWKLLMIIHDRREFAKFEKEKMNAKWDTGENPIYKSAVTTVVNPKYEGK
Integrin beta-1 (Homo sapiens) + Integrin alpha-4 (Homo sapiens), sequence (P13612 whole entry, looked up): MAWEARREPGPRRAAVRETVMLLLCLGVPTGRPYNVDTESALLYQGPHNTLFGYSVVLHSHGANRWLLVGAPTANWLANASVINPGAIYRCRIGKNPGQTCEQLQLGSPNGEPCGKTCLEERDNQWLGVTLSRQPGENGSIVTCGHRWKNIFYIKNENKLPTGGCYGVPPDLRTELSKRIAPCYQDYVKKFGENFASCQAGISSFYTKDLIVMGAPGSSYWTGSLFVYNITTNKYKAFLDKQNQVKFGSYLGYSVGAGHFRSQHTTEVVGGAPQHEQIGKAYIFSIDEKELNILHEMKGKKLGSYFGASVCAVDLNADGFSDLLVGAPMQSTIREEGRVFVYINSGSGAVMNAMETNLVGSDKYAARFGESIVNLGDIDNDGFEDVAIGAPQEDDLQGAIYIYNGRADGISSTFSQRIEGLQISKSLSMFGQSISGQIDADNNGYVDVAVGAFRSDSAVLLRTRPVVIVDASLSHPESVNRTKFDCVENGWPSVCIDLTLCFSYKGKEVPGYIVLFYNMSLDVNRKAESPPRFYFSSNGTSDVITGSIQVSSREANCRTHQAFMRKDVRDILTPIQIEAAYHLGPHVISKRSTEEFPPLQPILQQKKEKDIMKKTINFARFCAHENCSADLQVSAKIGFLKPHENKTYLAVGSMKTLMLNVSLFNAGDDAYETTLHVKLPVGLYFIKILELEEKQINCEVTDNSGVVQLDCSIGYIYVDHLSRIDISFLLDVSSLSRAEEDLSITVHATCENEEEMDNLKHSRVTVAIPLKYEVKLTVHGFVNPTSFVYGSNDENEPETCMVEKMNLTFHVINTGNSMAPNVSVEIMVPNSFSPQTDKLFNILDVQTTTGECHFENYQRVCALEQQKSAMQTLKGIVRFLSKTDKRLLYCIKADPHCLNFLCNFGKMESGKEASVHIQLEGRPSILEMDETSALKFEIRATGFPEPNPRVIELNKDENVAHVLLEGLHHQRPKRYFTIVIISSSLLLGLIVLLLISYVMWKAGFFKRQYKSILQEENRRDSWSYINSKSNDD
ATP-binding cassette sub-family B member 6 (Homo sapiens), sequence (Q9NP58 whole entry, looked up): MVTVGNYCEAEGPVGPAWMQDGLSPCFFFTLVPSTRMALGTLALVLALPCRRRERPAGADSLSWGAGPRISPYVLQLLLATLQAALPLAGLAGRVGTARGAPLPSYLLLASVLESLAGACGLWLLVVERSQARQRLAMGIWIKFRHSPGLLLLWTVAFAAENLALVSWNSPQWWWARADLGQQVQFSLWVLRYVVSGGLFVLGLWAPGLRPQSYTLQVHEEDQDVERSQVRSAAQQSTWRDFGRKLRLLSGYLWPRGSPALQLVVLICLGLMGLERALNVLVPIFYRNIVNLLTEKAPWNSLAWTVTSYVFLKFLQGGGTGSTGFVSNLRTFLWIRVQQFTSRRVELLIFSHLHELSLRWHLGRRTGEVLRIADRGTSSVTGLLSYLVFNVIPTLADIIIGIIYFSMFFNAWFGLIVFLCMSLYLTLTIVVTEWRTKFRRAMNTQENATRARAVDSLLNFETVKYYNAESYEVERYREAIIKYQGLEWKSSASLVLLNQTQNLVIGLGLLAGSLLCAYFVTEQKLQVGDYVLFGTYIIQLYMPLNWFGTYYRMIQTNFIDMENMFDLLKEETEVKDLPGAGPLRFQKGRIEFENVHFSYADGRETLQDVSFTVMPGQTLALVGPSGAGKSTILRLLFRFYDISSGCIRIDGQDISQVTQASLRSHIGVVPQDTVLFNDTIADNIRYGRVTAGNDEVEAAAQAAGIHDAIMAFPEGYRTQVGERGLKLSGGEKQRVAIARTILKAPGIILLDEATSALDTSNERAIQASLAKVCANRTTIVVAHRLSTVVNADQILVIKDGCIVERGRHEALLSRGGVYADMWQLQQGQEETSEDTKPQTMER
Beta-2 adrenergic receptor (Homo sapiens), sequence (P07550 whole entry, looked up): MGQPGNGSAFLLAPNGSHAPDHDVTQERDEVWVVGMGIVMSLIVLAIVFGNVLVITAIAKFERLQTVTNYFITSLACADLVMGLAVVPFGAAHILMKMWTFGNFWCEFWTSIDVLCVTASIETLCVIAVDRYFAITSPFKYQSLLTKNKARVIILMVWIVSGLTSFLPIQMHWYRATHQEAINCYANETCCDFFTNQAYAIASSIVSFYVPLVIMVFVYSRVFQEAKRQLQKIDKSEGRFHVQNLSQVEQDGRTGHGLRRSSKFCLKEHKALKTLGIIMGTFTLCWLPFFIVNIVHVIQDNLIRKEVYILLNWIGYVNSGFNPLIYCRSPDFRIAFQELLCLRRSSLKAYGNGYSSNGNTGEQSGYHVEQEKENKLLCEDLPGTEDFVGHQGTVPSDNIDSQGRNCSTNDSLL

SMILES | percent of DMSO control GFP [1] | GFP response vs DMSO [2] | percent response of DMSO control [3] | GFP response vs DMSO [4] | GFP response, % of DMSO [5] | double positive events [6] | vesicle binding response [6] | inhibition [7] | superoxide response (% of plate) [8] | aptamer binding inhibition [9] | response [10] | inhibition [11] | response [12] | binding (% of control) [13] | efflux inhibition (fraction of control) [14] | inhibition [15] | differentiation response [16]
O=c1c(C(c2ccccc2)c2c(O)sc3ccccc3c2=O)c(O)sc2ccccc12 | 93.8% (inactive) | 97.6% (inactive) | 91.8% (inactive) | 112% (inactive) | 113% (inactive) | 71.3% | 187% (inactive) | 15.9% (inactive) | 90.1% (inactive) | 1% (inactive) | -1.18% (inactive) | -1.26% (inactive) | 0.43% (inactive) | 107% (inactive) | -0.13 (inactive) | -30% (inactive) | 37.4% (inactive)
O=C(COc1ccc2c(-c3ccccc3)cc(=O)oc2c1)NCc1cccs1 | 97.5% (inactive) | 96.6% (inactive) | 85.4% (inactive) | 102% (inactive) | 102% (inactive) | 64.6% | 214% (inactive) | -3.67% (inactive) | 92.2% (inactive) | -2% (inactive) | -25.8% (inactive) | 26.5% (inactive) | -7% (inactive) | 102% (inactive) | 0.12 (inactive) | 14% (inactive) | 6.83% (inactive)
COCCN(CCOC)Cc1c(C)[nH]c2c(C)c(C)ccc2c1=O | 103% (inactive) | 108% (inactive) | 97.6% (inactive) | 93.7% (inactive) | 102% (inactive) | 63.2% | 132% (inactive) | -2.43% (inactive) | 99.3% (inactive) | 0% (inactive) | 4.86% (inactive) | -8.42% (inactive) | 5.64% (inactive) | 105% (inactive) | -0.29 (inactive) | -9% (inactive) | -10.4% (inactive)
COCC(C)NC(=O)c1ccc(CN2CCc3ccccc3C2)cc1 (stereo not drawn) | 97.3% (inactive) | 108% (inactive) | 103% (inactive) | 120% (inactive) | 92.6% (inactive) | 60.9% | 257% (inactive) | -12.7% (inactive) | 103% (inactive) | -9% (inactive) | -5.78% (inactive) | 53.4% (inactive) | -6.18% (inactive) | 195% (inactive) | -0.1 (inactive) | 2% (inactive) | 16.8% (inactive)
CC(=O)NC(C(=O)NCC(N)=O)C(C)C (stereo not drawn) (Ac-[ξV]-Gly-NH2) | 104% (inactive) | 93% (inactive) | 111% (inactive) | 95.3% (inactive) | 97.3% (inactive) | 65.3% | 195% (inactive) | -7.72% (inactive) | 93.7% (inactive) | -2% (inactive) | -7.22% (inactive) | -9.46% (inactive) | 0.49% (inactive) | 96.9% (inactive) | -0.2 (inactive) | 0% (inactive) | 13.9% (inactive)
O=C(c1ccc(Cl)cc1)C1CCCN(C(=O)/C=C/c2ccccn2)C1 (stereo not drawn) | 92.4% (inactive) | 102% (inactive) | 97.7% (inactive) | 137% (inactive) | 115% (inactive) | 57.5% | 280% (inactive) | -1.12% (inactive) | 91.6% (inactive) | -3% (inactive) | -44.8% (inactive) | -19.4% (inactive) | 2.11% (inactive) | 106% (inactive) | 0 (inactive) | -2% (inactive) | -1.05% (inactive)
CC(C)N(Cc1nccn1C)C(=O)CC1C(=O)NCCN1Cc1ccccc1C(F)(F)F (stereo not drawn) | 102% (inactive) | 98.7% (inactive) | 102% (inactive) | 97% (inactive) | 103% (inactive) | 71.7% | 182% (inactive) | 4.27% (inactive) | 82.9% (inactive) | -2% (inactive) | 2.35% (inactive) | -0.01% (inactive) | -1.67% (inactive) | 102% (inactive) | -0.5 (inactive) | 6% (inactive) | -0.18% (inactive)
CCCCCCC(=O)N(O)C1CC(=O)N(Cc2ccccc2)C1=O (stereo not drawn) | 106% (inactive) | 101% (inactive) | 107% (inactive) | 94% (inactive) | 101% (inactive) | 59.7% | 191% (inactive) | -0.45% (inactive) | 103% (inactive) | 1% (inactive) | -3.98% (inactive) | 6.86% (inactive) | 0.52% (inactive) | 100% (inactive) | -0.01 (inactive) | 9% (inactive) | -4.64% (inactive)
COC(=O)CSc1nc2ccc(N)cc2s1 | 104% (inactive) | 103% (inactive) | 104% (inactive) | 95.3% (inactive) | 97.8% (inactive) | 64.4% | 189% (inactive) | -3.57% (inactive) | 110% (inactive) | -1% (inactive) | 5.1% (inactive) | 4.01% (inactive) | -1.65% (inactive) | 92% (inactive) | 0.02 (inactive) | -5% (inactive) | 12% (inactive)
